In general, inhibition refers to the drop in the measured response relative to a control, in per cent.

This is an account of results in PubChem BioAssay.

A short description of experiment [1]: antimalarial activity against Dd2 strain (AID 2302;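 active = growth inhibition above 50% at the single 2 µM test dose, taken to imply half-maximal potency below 2 µM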;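 also: 0% = DMSO untreated growth and 100% = chloroquine plus artemisinin killed control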). To be noted: P. falciparum Dd2 in RBCs, LDH growth readout, 72 h; at 2 µM; stronger effect = higher value.
Experiment [2] is described as follows: HepG2 cytotoxicity, primary screen, cytotoxicity control for P. falciparum antimalarial project, cell-based, ATP luminescence (AID 2303;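 active = inhibition above 50%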;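 also: 0% = DMSO wells and 100% = digitonin-killed cells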). To be noted: HepG2 viability, 24-48 h, at 10 µM, stronger effect = higher value.
Experiment [3] addresses L-lactate dehydrogenase (Plasmodium falciparum (isolate CDC / Honduras)) (UniProt Q27743). In words: PfLDH activity inhibition – cell lysate, 3D7 strain, counter-screen for P. falciparum growth inhibition project (AID 2304).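 Also: 0% = vehicle and 100% = reference inhibitor.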 Particulars: P. falciparum 3D7 crude extract, LDH APAD/NBT absorbance; at 2 µM; stronger effect = higher value. (Counterscreens check selectivity or assay interference.)

Experiment [4] can be described thus: inhibition of 3D7 malaria parasite growth – strain 3D7 (AID 2306).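 Also: 0% = DMSO wells and 100% = chloroquine plus artemisinin control wells.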 Particulars: P. falciparum 3D7 erythrocytic growth, LDH absorbance, 72 h; at 2 µM; stronger effect = higher value.
Experiment [5] deals with Calcium-dependent protein kinase 1 (Plasmodium falciparum (isolate 3D7)) (UniProt P62344). In words: PfCDPK1 kinase inhibitors, biochemical, TCAMS library (AID 1159585; cut-off not given, nearly all actives have IC50 up to about 0.98 µM;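 also: inhibitors leave more ATP so luminescence rises with inhibition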). To be noted: recombinant PfCDPK1, Kinase-Glo ATP depletion luminescence. On the technique in general: Kinase-Glo reads ATP consumption through a luciferase reaction.
Calcium-dependent protein kinase 1 (Plasmodium falciparum (isolate 3D7)), sequence (P62344 whole entry, looked up): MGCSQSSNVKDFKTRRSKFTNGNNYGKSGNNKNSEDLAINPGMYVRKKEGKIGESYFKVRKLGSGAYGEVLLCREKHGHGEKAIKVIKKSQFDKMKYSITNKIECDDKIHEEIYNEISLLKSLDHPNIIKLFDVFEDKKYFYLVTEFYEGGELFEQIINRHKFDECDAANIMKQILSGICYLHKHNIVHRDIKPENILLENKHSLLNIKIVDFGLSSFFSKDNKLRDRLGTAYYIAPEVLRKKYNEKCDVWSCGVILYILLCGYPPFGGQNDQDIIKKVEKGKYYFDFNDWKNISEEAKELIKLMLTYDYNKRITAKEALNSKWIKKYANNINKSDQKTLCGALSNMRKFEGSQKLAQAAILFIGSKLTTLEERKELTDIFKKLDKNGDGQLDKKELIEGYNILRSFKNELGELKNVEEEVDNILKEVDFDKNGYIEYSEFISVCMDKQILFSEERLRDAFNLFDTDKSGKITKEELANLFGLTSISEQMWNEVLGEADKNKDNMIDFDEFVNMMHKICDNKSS
Experiment [6] addresses Plasmodium falciparum protein kinase 6 (PK6, PF3D7_1337100) (UniProt Q8IDW1). In words: PfPK6 kinase inhibitors, biochemical, TCAMS library (AID 1159586). To be noted: recombinant PfPK6, Kinase-Glo ATP depletion luminescence.
Experiment [7] concerns the target Protein kinase 7 (PK7), Plasmodium falciparum 3D7 (PF3D7_0213400) (UniProt Q7YTF7). In words: inhibition of Plasmodium PK7 catalytic activity – biochemical, TCAMS antimalarial set, Kinase-Glo luminescence (AID 1159587). Particulars: recombinant PfPK7, Kinase-Glo ATP depletion luminescence.
Experiment [8] has as its target Calcium-dependent protein kinase 4 (Plasmodium falciparum (isolate 3D7)) (UniProt Q8IBS5). Put plainly: PfCDPK4 kinase inhibitors, biochemical, TCAMS library (AID 1159588; cut-off not given, nearly all actives have IC50 up to about 0.91 µM). To be noted: recombinant PfCDPK4, Kinase-Glo ATP depletion luminescence.

Values without a mark were called inactive. For some of these results: Results with a measured potency or affinity are listed apart. The source made the active and inactive calls. Unless noted, no rule for the calls is given here.

Protein kinase 7 (PK7), Plasmodium falciparum 3D7 (PF3D7_0213400), sequence (Q7YTF7 1-343): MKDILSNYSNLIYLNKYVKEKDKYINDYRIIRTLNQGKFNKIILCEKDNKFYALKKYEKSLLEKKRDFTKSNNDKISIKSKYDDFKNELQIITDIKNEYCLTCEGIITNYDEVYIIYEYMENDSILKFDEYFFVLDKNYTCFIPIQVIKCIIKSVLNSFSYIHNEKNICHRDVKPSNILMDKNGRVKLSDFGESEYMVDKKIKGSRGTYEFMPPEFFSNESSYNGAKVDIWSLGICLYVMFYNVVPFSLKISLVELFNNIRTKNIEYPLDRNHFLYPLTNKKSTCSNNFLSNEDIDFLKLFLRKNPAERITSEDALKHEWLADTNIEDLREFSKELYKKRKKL
Plasmodium falciparum protein kinase 6 (PK6, PF3D7_1337100), sequence (Q8IDW1 1-305): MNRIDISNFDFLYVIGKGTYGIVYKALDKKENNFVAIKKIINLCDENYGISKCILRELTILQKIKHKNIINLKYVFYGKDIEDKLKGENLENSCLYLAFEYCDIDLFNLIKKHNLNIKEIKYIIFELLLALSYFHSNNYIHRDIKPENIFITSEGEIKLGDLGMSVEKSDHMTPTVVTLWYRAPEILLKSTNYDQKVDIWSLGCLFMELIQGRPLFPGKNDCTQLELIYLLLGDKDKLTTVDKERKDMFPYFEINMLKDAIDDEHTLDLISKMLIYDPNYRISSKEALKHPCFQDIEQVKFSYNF
Calcium-dependent protein kinase 4 (Plasmodium falciparum (isolate 3D7)), sequence (Q8IBS5 whole entry, looked up): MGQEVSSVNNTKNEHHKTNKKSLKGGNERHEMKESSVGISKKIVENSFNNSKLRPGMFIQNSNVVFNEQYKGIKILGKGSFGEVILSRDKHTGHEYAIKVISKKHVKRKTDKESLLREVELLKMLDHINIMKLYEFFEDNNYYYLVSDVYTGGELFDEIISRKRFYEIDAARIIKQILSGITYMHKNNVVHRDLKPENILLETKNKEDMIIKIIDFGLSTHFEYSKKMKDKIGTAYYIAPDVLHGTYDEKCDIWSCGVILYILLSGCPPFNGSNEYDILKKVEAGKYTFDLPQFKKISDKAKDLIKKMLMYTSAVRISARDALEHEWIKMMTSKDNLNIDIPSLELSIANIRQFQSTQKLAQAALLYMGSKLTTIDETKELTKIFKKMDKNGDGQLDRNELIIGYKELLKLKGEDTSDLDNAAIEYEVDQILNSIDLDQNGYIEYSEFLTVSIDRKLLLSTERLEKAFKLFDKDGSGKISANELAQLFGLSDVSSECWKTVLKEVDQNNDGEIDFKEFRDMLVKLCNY
L-lactate dehydrogenase (Plasmodium falciparum (isolate CDC / Honduras)), sequence (Q27743 whole entry, looked up): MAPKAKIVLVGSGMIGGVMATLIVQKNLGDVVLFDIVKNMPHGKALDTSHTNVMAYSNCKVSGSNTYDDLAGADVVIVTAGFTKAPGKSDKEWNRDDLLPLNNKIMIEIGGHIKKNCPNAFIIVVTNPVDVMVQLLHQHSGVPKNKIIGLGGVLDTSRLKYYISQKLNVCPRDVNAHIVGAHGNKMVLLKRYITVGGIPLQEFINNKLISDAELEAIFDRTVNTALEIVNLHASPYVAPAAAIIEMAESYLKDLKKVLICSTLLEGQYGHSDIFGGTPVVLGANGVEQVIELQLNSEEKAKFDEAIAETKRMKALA

`CCN(CC)C(=O)C(=O)c1c[nH]c2ccc(Cl)cc12`: the growth inhibition in experiment [1] and in experiment [4] was 96% (active) each time. Further, the inhibition in experiment [2] was 1%; in experiment [3] it was 0%. Besides, the outcome in experiment [5], in experiment [6], in experiment [7] and in experiment [8] was inactive.

On to `CCCCCCN1CCCN(Cc2cccc(NC(=O)c3cc4ccccc4s3)c2)CC1`, for which the growth inhibition in experiment [1] is 53% (active); in experiment [4] it was 88% (active). Further, the inhibition was 31% in experiment [2] and 6% in experiment [3]. Also, the outcome in experiment [5], in experiment [6], in experiment [7] and in experiment [8] was inactive.

As to `COc1ccc2ncc(F)c(CCN3CC[C@H](NCc4cc(C#N)c5c(c4)OCCO5)[C@H](O)C3)c2c1`, the growth inhibition was 47% in experiment [1] and 96% (active) in experiment [4]. In addition, the inhibition in experiment [2] is 51% (active); in experiment [3], 2%. Besides, the outcome in experiment [5], in experiment [6], in experiment [7] and in experiment [8] was inactive.

Consider `Cc1[nH]n(-c2cccc(Cl)c2)c(=O)c1-c1ccc(Cl)cc1`, for which the growth inhibition is 41% in experiment [1] and 99% (active) in experiment [4]. Also, the results for the inhibition in experiment [2] and in experiment [3] were 0% and -8%, respectively. Besides, the result in experiment [5], in experiment [6], in experiment [7] and in experiment [8] was inactive.

Turning to `O=C(Nc1ccc(N2CCNCC2)cc1)c1ccn2ncc(-c3cccc(Cl)c3)c2n1`, the growth inhibition in experiment [1] is 53% (active); in experiment [4] it was 96% (active). Further, the figures for the inhibition in experiment [2] and in experiment [3] were 79% (active) and -2%, respectively. For the same compound, the result in experiment [5], in experiment [6], in experiment [7] and in experiment [8] was inactive.

In the case of `Cc1ccccc1C1CCN(C2CCC(NC(=O)c3csc(-c4cccc(Cl)c4)n3)CC2)CC1` (stereo not given), the growth inhibition in experiment [1] is 42%; in experiment [4], 85% (active). Also, the values for the inhibition in experiment [2] and in experiment [3] were 33% and 3%, respectively. The result in experiment [5], in experiment [6], in experiment [7] and in experiment [8] was inactive.

For the compound `COc1ccc2nccc([C@@H](O)CN3CCC(NCCOc4cc(F)cc(F)c4)CC3)c2c1`, the growth inhibition in experiment [1] was 86% (active); in experiment [4] it was 101% (active). Also, the inhibition is 10% in experiment [2] and -3% in experiment [3]. Further, the result in experiment [5], in experiment [6], in experiment [7] and in experiment [8] was inactive.

Regarding `CN1CCN(c2nsc3ccc(-c4ccc(NC(=O)Nc5ccccc5)cc4)cc23)CC1`, the growth inhibition in experiment [1] is 98% (active); in experiment [4], 102% (active). The inhibition in experiment [2] is 38%; in experiment [3], -1%. Besides, the result in experiment [5], in experiment [6], in experiment [7] and in experiment [8] was inactive.

For `Cc1ccc(OCCCCONC(=O)c2ccccc2)cc1`, the growth inhibition in experiment [1] was 1%; in experiment [4], 96% (active). Also, the figures for the inhibition in experiment [2] and in experiment [3] were 6% and -2%, respectively. Besides, the outcome in experiment [5], in experiment [6], in experiment [7] and in experiment [8] was inactive.

As to `CN1CCC(NCc2ccc(-c3ccc(S(=O)(=O)NCc4ccccc4)c(F)c3)cc2)CC1`, the growth inhibition is 89% (active) in experiment [1] and 99% (active) in experiment [4]. The inhibition in experiment [2] is 53% (active); in experiment [3], -3%. The result in experiment [5], in experiment [6], in experiment [7] and in experiment [8] was inactive.

With `COc1ccc(Br)cc1/C=C/C(=O)Nc1ccc(C2CCN(C)CC2)cc1`, the growth inhibition is 61% (active) in experiment [1] and 101% (active) in experiment [4]. In addition, the inhibition in experiment [2] is 11%; in experiment [3] it was -3%. Also, the result in experiment [5], in experiment [6], in experiment [7] and in experiment [8] was inactive.

With `COc1ccc2nccc([C@@H](O)CN3CCC(NCc4cnc5c(c4)NC(=O)CS5)CC3)c2c1`, the growth inhibition in experiment [1] was 29%; in experiment [4], 87% (active). Further, the values for the inhibition in experiment [2] and in experiment [3] were -15% and 0%, respectively. Besides, the result in experiment [5], in experiment [6], in experiment [7] and in experiment [8] was inactive.

In the case of `Brc1ccc(Nc2nc(NCc3ccccc3)c3ccccc3n2)cc1`, the growth inhibition in experiment [1] is 99% (active); in experiment [4], 101% (active). Further, the values for the inhibition in experiment [2] and in experiment [3] were 24% and -4%, respectively. Moreover, the outcome in experiment [5], in experiment [6], in experiment [7] and in experiment [8] was inactive.

For the compound `CC(C)c1ccc(NC(=O)c2ccc(C(=O)NC3CCN(CC4CCCCC4)C3)cc2)cc1` (stereo not given), the growth inhibition in experiment [1] was 26%; in experiment [4] it was 93% (active). Also, the results for the inhibition in experiment [2] and in experiment [3] were 35% and 3%, respectively. The outcome in experiment [5], in experiment [6], in experiment [7] and in experiment [8] was inactive.

For the compound `Cc1ccc(NCC(=O)Nc2ccc(F)c(Cl)c2)cc1S(=O)(=O)N1CCOCC1`, the growth inhibition is 97% (active) in experiment [1] and 98% (active) in experiment [4]. For the same compound, the figures for the inhibition in experiment [2] and in experiment [3] were 2% and 0%, respectively. The result in experiment [5], in experiment [6], in experiment [7] and in experiment [8] was inactive.

For the compound `CCOc1cccc(C(=O)Nc2nonc2-c2ccc(OC)c(OC)c2)c1`, the growth inhibition in experiment [1] was 95% (active); in experiment [4], 92% (active). The inhibition is 11% in experiment [2] and 4% in experiment [3]. Also, the result in experiment [5], in experiment [6], in experiment [7] and in experiment [8] was inactive.

For the compound `COc1cc2ncnc(Nc3ccc(Br)c(Cl)c3)c2cc1OC`, the growth inhibition in experiment [1] is 15%; in experiment [4], 101% (active). Further, the inhibition in experiment [2] was 22%; in experiment [3] it was 6%. Also, the result in experiment [5], in experiment [6], in experiment [7] and in experiment [8] was inactive.

For `O=C(/C=C/c1ccc(CNCCN2CCOCC2)cc1)NCCc1ccccc1`, the growth inhibition in experiment [1] is 3%; in experiment [4], 94% (active). Moreover, the inhibition in experiment [2] is 9%; in experiment [3], -2%. The result in experiment [5], in experiment [6], in experiment [7] and in experiment [8] was inactive.

Take `CCCCOc1cc(C)nc2ccc(NC(=O)COCC(=O)Nc3ccc4nc(C)cc(OCCCC)c4c3)cc12`: the values for the growth inhibition in experiment [1] and in experiment [4] were 28% and 90% (active), respectively. Besides, the inhibition is -11% in experiment [2] and -3% in experiment [3]. The outcome in experiment [5], in experiment [6], in experiment [7] and in experiment [8] was inactive.

As to `N=c1n(CCN2CCCCC2)c2ccccc2n1CC(O)c1cccc(Br)c1` (stereo not given), the growth inhibition in experiment [1] is 33%; in experiment [4] it was 86% (active). Further, the inhibition in experiment [2] is 25%; in experiment [3], -1%. In addition, the outcome in experiment [5], in experiment [6], in experiment [7] and in experiment [8] was inactive.
